# Tested on: HepG2
# Assay: GSK_TCMDC: Percent inhibition of human HepG2 cell line. Test compounds present at 10uM.
# Type: functional
row,Structure (SMILES),Inhibition [%]
1,COc1cc2nc(N3CCC(CNC(=O)c4ccc(-c5ccccc5)cc4)CC3)nc(N)c2cc1OC,11
2,CCN(CC)CCN(Cc1ccc(-c2ccc(C(F)(F)F)cc2)cc1)C(=O)Cn1cc(CCCCc2cccc(F)c2F)c(=O)c2ccccc21.O=C(O)C(O)C(O)C(=O)O,18
3,COc1ccc2ccccc2c1C=NN=c1cc(C)[nH]c2c(C)cccc12,0
4,CN1CCN(c2ccc3nccc(CCN4CCC(NCc5ccc6c(n5)NC(=O)CO6)CC4)c3n2)CC1.Cl,9
5,CC(CN(C)C)C(=O)Nc1ccc(-c2ccc(-c3nc4ccccc4[nH]3)s2)cc1 (stereo not given),14
6,NCCNc1ccc([N+](=O)[O-])cc1C(=O)Nc1cccc(Cl)c1,23
7,Cl.OCCNc1nc(Nc2ccccc2)nc2ccccc12,5
8,N#Cc1ccc(N[C@@H](CC2CCCCC2)C(=O)NCc2cc(F)c(F)cc2F)c2ccccc12.O=C(O)C(F)(F)F,12
9,COc1cc2nc(-c3ccc(Br)cc3)cc(N)c2cc1OC,90
10,O=C(Cn1c(SCc2cccc(F)c2F)cc(=O)c2ccccc21)N(CCN1CCCCC1)Cc1ccc(-c2ccc(C(F)(F)F)cc2)cc1.O=C(O)C(O)C(O)C(=O)O,41

# Reference: ChEMBL document CHEMBL1157539, “Thousands of chemical starting points for antimalarial lead identification” (Nature, 2010)
